Screening results as filed in PubChem.
GRP78 ERSR act: ER stress response induction in glioma; U87-MG GRP78 promoter luciferase reporter, 16 h; Potency, µM, without a hit: top-dose activation, hits mostly activators; actives 0.02% (n = 420,000); AID 602332; active means well fitted activation curve with a large enough effect; further: potency means the concentration at half of the fitted maximal effect; series mostly up to about 76 µM; % of control where 0% means no effect; nearly all actives have a fitted effect of over 35% in size
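Stably transfected U87-MG glioma cells carrying a GRP78-based luciferase sensor; 16 h compound incubation. Luminescence end-point read 10 min after Bright-Glo addition at room temperature.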
D1 antagonist: human D1 dopamine receptor antagonism; AID 504652; activity change, negative = inhibition, % at 10 µM; HEK293 TREx D1 cells, calcium flux, dopamine EC80; active compounds read low; actives 3.2% (n = 360,000); in the data active means activity change below about -30%; further: on the % scale 0 is the no-effect control and ±100 the full control effect
Target sequence (P21728 whole entry, looked up): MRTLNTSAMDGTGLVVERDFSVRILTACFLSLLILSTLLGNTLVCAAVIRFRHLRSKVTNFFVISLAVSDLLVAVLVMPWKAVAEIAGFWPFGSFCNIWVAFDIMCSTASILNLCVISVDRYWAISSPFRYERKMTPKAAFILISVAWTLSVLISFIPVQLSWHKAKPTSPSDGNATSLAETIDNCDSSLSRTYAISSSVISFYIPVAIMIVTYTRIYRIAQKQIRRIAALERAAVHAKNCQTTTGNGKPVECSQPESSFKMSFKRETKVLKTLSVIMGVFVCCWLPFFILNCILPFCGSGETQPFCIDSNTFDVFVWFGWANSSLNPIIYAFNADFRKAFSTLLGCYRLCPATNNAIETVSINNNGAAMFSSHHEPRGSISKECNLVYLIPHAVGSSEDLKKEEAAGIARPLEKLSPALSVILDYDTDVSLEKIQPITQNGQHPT
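Antagonism measured as reduced calcium response to an EC80 dopamine addition following 180 s compound pre-read; cells were inducible HEK293 Trex D1 plated overnight at 30 C, read kinetically at 1 cycle/sec.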
D1 potentiator: potentiators of human D1 dopamine receptor. P21728. HEK293 TREx D1 cells, calcium flux, dopamine EC20 potentiation. potentiation, % at 10 µM. actives 0.036% (n = 360,000). AID 504651; in the data active means potentiation above about 30%; further: 0% is about no effect
TRHR ag: activates the human TRH receptor | P34981 | TRHR cells, calcium flux fluo-8, FDSS agonist mode | activation, % at 2 µM | actives 0.18% (n = 360,000); further: 0% is about no effect
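TRHR-expressing cells loaded with fluo-8 calcium dye; 23 nL library compound pin-transferred, kinetic FDSS fluorescence (Ex 480/Em 530) recorded about 180 s for agonist-induced calcium release, before a 10 nM TRH EC20 addition for potentiator mode.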
D1 agonist: activates the human D1 dopamine receptor. P21728. HEK293 T-REx D1 cells, calcium flux, agonist mode. activation, % at 2 µM. actives 1% (n = 360,000); further: 0% is about no effect
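Agonism was scored from calcium flux recorded over 180 s (1 read/s) after pintool compound addition, following a 10-cycle baseline. Cells were inducible force-coupled HEK293 TREx D1, plated overnight at 30 C and loaded with no-wash calcium dye.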
TRHR enhancer: TRH receptor (human) allosteric enhancement | TRHR cells, fluo-8 calcium fluorescence, EC20 TRH enhancement | AID 493056 | enhancement, % at 2 µM | actives 0.66% (n = 360,000) | P34981; in the data active means enhancement above about 30%; further: 0% is about no effect
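Enhancer read-out: after compound pinning and an initial kinetic agonist-mode read, an EC20 of TRH (10 nM final) was injected and fluo-8 calcium signal (Ex 480/Em 530) followed at 1 s/cycle for 100 cycles in TRHR-expressing cells.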
Active calls of the source: *; ? = inconclusive; / = not tested or not shown; ! = not active in a repeat. This is a sample that favours compounds with a hit; in the whole collection about 4% have one here. Unless noted, no stated cut-off is given here; in the data, active means activation above about 30%; inactive means the rest.

SMILES	GRP78 ERSR act	D1 antagonist	D1 potentiator	TRHR ag	D1 agonist	TRHR enhancer
COc1cc(CNCc2cccnc2)ccc1OCc1ccccc1	1%	4	-2	0	14	10
COC(=O)C1(C)NC(c2ccccc2C)C2C(=O)N(c3ccc(F)cc3)C(=O)C21 (configuration not stated)	-3%	3	0	0	2	3
O=C(Nc1ccc(O)c(-c2nc3ccccc3o2)c1)c1sc2ccccc2c1Cl	-2%	-30*	0	0	0	1
CCc1cc2cccc(C)c2nc1SCC(=O)Nc1cc(C)on1	-2%	0	-4	0	7	40*
CCOc1ccc(-n2c(=O)c3c(C)c(C)sc3n(Cc3ccccc3C)c2=O)cc1	/	-73*	5	1	-1	-5
COc1ccc(Cn2c(NCC(C)C)nc3c2c(=O)n(C)c(=O)n3C)cc1	0%	-41*	0	-1	2	7
COc1cc(C2CC(=O)Oc3c(C(CCN4CCN(c5ccccc5)CC4)c4ccc(N(C)C)cc4)c(OC)cc(OC)c32)cc(OC)c1OC (configuration not stated)	-2%	-38*	-1	0	3	11
COc1ccc(OC)c(/C=C2\SC(=S)N(Cc3cccnc3)C2=O)c1	-3%	23	4	1	48*	8
O=C1C2C3C=CC(CC3)C2C(=O)N1/N=C/c1ccc(O)cc1 (configuration not stated)	0%	-8	-3	1	2	1
O=[N+]([O-])c1ccc(NC(=S)N2CCCC2)cc1	1%	-10	-4	0	3	-4
CCCCC1CC(CSc2ncn[nH]2)OC1=O (configuration not stated)	-5%	-36*	1	0	0	-1
NS(=O)(=O)c1ccc(-c2ccc(/C=N/Nc3ccc(C(=O)O)cc3)o2)cc1	-6%	2	-4	2	3	2
Cc1ccc(Cl)cc1NC(=O)CSc1nc(C)c(C)c(C)c1C#N	?	-12	5	0	0	-1
COc1ccc(NC(=O)Cn2c(NCC(C)O)nc3ccccc32)cc1Cl (configuration not stated)	-6%	-70*	-10	0	1	3
COc1ccc(/C(O)=C2\C(=O)C(=O)N(Cc3ccco3)C2c2cc(OC)ccc2OC)cc1 (configuration not stated)	-3%	-31*	1	0	1	-2
CCOC(=O)C(NC(=O)Nc1ccc(F)cc1F)(Oc1ccccc1)C(F)(F)F (configuration not stated)	-3%	-1	-1	-2	4	31*
Cc1ccc(/C=N\NC(=O)Cn2nnc3ccccc32)o1	-4%	16	-2	0	2	33*
O=C(Nc1cccc([N+](=O)[O-])c1)Nc1ccc2c(c1)CCC2	2%	-64*	-4	3	21	-8
O=C(N/N=C/c1ccco1)c1cccc([N+](=O)[O-])c1	-2%	7	-4	1	1	-3
Cc1cccc2sc(N(CCCN(C)C)C(=O)c3ccc(C(=O)c4ccccc4)cc3)nc12	-11%	-31*	-3	1	24	17
Cc1ccc(S(=O)(=O)c2cc3cc(C(=O)O)ccc3oc2=O)cc1	-5%	2	-1	-1	1	8
COc1ccc(CN(C)C(=O)c2cccc(S(=O)(=O)N3CCN(c4ccccc4)CC3)c2)c(OC)c1OC	-2%	-33*	-9	0	0	3
COc1ccc(/C=C(/NC(=O)c2ccccc2)C(=O)N2CCCC2)cc1OC	0%	24	0	0	0	-6
C=CCn1c(SCc2ccc(C#N)cc2)nnc1-c1cccc(Cl)c1	-6%	-39*	-3	-2	-4	0
CCOc1ccc(NC(=O)CSC2=Nc3ccccc3C3=NC(CC(=O)NCc4ccc5c(c4)OCO5)C(=O)N23)cc1 (configuration not stated)	1%	-30*	-4	0	1	-3
CC(C)C[C@H]1CN=C(Nc2ccccc2)N1CCc1cccc(F)c1	1%	/	/	/	/	/
